Experimental data reported in PubChem BioAssay AID493025 (Johns Hopkins Ion Channel Center, 2011).
Hit rate of the full screen: of about 1,000 compounds, about 570 (57%) were called active. How the calls were made is not given here. The set was probably picked from earlier hits. A selection follows.

molecular target: Potassium voltage-gated channel subfamily KQT member 2 (Rattus norvegicus) (UniProt O88943); assay: blockers of KCNQ2 thallium flux – cell-based, confirmation (AID 493025); settings: KCNQ2-expressing cells, at 10 µM; activity change, negative = inhibition: stronger effect = lower value; outcome: inhibition;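 on activity change, negative = inhibition: 0% = vehicle wells and values are ratio percent relative to vehicle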
Sequence (O88943 whole entry, looked up): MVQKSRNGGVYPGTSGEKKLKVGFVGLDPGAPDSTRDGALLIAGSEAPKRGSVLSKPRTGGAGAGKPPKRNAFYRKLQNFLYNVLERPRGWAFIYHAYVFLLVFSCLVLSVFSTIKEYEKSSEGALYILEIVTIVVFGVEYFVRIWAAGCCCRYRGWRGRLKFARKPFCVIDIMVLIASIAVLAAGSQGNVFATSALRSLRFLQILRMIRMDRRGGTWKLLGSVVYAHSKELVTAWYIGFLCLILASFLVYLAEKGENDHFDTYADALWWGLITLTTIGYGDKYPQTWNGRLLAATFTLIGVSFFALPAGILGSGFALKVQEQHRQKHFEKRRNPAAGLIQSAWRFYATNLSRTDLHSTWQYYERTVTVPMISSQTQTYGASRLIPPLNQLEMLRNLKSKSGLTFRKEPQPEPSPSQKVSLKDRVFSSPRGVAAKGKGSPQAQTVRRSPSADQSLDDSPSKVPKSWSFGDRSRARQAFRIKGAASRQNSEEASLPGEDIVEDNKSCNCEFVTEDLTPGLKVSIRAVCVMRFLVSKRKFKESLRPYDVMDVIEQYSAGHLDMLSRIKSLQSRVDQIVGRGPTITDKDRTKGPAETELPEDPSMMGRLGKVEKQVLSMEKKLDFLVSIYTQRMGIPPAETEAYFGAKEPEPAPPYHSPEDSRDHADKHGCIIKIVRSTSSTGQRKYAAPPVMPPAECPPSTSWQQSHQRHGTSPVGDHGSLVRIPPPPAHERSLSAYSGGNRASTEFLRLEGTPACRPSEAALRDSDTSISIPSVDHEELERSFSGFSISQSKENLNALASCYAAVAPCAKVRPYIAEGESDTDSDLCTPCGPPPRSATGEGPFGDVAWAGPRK

Row | SMILES | activity change, negative = inhibition
1 | COc1cccc(COc2ccc(N(C)S(=O)(=O)c3ccccc3)cc2)c1 | inactive
2 | CC(C(=O)NCC1CCCCC1)N(C)Cc1cccc(Cl)c1 (stereo unspecified) | -47% (active)
3 | Cc1ccc(N2C(=O)C3C(c4ccccc4)(C2=O)C3(c2ccccc2)c2ccccc2)cc1 (stereo unspecified) | inactive
4 | COC(=O)C1=C(C)N(C(C)c2ccccc2)C(=O)/C1=C\c1ccco1 (stereo unspecified) | -22.5% (active)
5 | O=C(Nc1ccccc1Cl)/C(Cl)=C(\Cl)S(=O)c1ccccc1 (stereo unspecified) | -22.5% (active)
6 | CCc1ccc(-c2nn(-c3ccccc3)cc2CSC(=N)N)cc1 | -37.5% (active)
7 | Cc1cccc(C(=O)OC(C)C(=O)NC2CCCc3ccccc32)c1O (stereo unspecified) | -27% (active)
8 | CC(C)N(C(=O)CSc1nc(COc2ccccc2)nc2ccccc12)C(C)C | -42.5% (active)
9 | CC(NC(=S)NNS(=O)(=O)c1ccc(C(C)(C)C)cc1)c1ccccc1 (stereo unspecified) | inactive
10 | CCOC(=O)N1CCC(N(CCOC)C(=O)Nc2ccc(C)c(C)c2)CC1 | -33% (active)
11 | O=C(Nc1ccc(Cl)c(Cl)c1)N1CC=C(c2ccccc2)CC1 | inactive
12 | C=CS(=O)c1sc(Cl)c(N2CCOCC2)c1[N+](=O)[O-] (stereo unspecified) | -32.5% (active)
13 | CN(Cc1ccccc1F)C(=O)C(Cc1ccccc1)NC(=O)c1ccccc1 (stereo unspecified) | -29% (active)
14 | O=C(OCC(=O)N(CCc1ccccc1)Cc1ccccc1)c1ccccc1[N+](=O)[O-] | inactive
15 | Fc1ccc2[nH]c3c(N4CCSCC4)ncnc3c2c1 | -38.5% (active)
16 | CCc1ccccc1NC(=O)/C(=C/c1ccccc1)c1ccccc1 | -33% (active)

Row | SMILES | activity change, negative = inhibition
17 | Cc1ccc(C(C)C)cc1OCC(=O)Nc1ccccc1N1CCCC1 | inactive
18 | CCc1ccc2ncc(C(=O)c3ccccc3)c(N3CCOCC3)c2c1 | -20.5% (active)
19 | CCc1ccc(-c2cc(C(=O)NCc3ccco3)c3ccccc3n2)s1 | inactive
20 | CC(C)[C@H](NC(=O)OCc1ccccc1)C(=O)OCc1ccccc1 | -23.5% (active)
21 | CCOC(=O)C(C)Sc1nc2ccccc2c(=O)n1CC1CCCCC1 (stereo unspecified) | -32% (active)
22 | CSCc1cc(N(C)C)nc(SCc2ccc(Cl)cc2Cl)n1 | -19.5% (active)
23 | Cc1ccccc1N1CCN(CC(=O)NCc2ccc(Cl)cc2)CC1 | inactive
24 | Cc1nc2ccccc2c(-c2ccccc2)c1C(=O)c1ccccc1 | -31% (active)
25 | COc1ccc(CN(C)C(C)C(=O)NC2CCCc3ccccc32)cc1 (stereo unspecified) | -19.5% (active)
26 | CC(C)C(NC(=O)OCc1ccccc1)C(=O)OCC(=O)N1C(C)CCCC1C (stereo unspecified) | inactive
27 | COc1ccc(Cl)cc1NC(=O)CN(C)Cc1ccc(OC)c(OC)c1 | inactive
28 | C=CCn1c(SCC(=O)/C(C#N)=C(\C)N)nc2sc(C)c(C)c2c1=O | inactive
29 | Cc1ccccc1C(=O)Nc1ccccc1Sc1ccccc1 | -26% (active)
30 | Cc1ccc(C(=O)c2c(NC(=O)c3ccccc3)sc(C)c2C)cc1 | -21% (active)
31 | Cc1ccc(C2=Nc3c(ccc4ccccc34)C(c3ccncc3)=NN2)cc1 | inactive
